Screening results deposited in PubChem BioAssay by several laboratories.
Rows were chosen to be rich in hits. Some 3% of all compounds tested hit in one or more screens of this group.
KKLEB cytotox: counter-screen for CF NF-kB inhibitors: cytotoxicity; 360,000 compounds, 0.36% hits; activity change (cytotoxicity), % at 5 µM; AID 602141; KKLEB CF airway cells viability, ATPlite luminescence, overnight; active compounds read low; cells stimulated with P. aeruginosa culture filtrate;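 active = corrected activity change at or below -50% at 5 µM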
ABHD5 PLIN5 PPI: ABHD5-PLIN5 protein interaction inhibition; inhibition, % at 4 µM; Split G. princeps luciferase complementation, luminescence, 4 h; 360,000 compounds, 0.78% hits;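 active = inhibition above the mean inhibition across every tested compound plus 3 SD, cut at about 22% in these data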;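 note: 0% = DMSO only wells and the 100% control is not disclosed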
Target sequence (Q00G26 whole entry, looked up): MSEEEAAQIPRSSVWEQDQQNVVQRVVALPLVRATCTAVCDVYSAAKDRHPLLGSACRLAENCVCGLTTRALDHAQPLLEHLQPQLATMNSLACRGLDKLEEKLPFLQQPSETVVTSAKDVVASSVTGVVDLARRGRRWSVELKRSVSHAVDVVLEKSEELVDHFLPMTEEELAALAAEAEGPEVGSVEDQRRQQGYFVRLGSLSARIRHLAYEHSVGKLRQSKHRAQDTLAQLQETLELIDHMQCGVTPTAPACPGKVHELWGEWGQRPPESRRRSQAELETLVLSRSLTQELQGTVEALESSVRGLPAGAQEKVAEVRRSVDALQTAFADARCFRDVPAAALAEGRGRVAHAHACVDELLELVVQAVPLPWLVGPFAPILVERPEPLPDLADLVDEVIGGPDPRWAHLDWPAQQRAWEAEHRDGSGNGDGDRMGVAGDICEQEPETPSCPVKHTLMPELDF
Target sequence (Q8WTS1 whole entry, looked up): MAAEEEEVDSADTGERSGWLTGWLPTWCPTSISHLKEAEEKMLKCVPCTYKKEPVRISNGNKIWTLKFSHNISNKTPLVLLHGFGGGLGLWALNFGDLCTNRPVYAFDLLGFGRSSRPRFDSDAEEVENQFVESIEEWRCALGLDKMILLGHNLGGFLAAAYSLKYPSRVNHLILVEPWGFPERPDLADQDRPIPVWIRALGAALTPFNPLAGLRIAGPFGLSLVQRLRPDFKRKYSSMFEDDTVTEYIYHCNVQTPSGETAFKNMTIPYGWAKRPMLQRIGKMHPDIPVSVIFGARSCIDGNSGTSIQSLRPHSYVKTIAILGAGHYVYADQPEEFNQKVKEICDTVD
CF NFkB block: inhibitors of cystic fibrosis induced NF-kB | inhibition, % at 5 µM | AID 588850 | 360,000 compounds, 0.86% hits | KKLEB NF-kB-GFP reporter, PAF-induced, GFP fluorescence overnight;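 active = at least 50% inhibition at 5 µM, scaled per plate between neutral and stimulator controls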;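 note: PAF is a Pseudomonas aeruginosa culture filtrate used as stimulus; plate controls were PAF-stimulated DMSO wells for no effect and unstimulated DMSO wells for full effect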
HIF-2a block: blocks HIF-2a reporter activity; 786-0 RCC cells HIF-2a reporter, luciferase luminescence, overnight; inhibition, % at 18.8 µM; 360,000 compounds, 0.72% hits;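 active = inhibition of the luminescence signal of 40% or more relative to plate controls, in a single-dose primary screen at 18.75 µM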
MITF TRPM1 inh: inhibitors of MITF-driven TRPM1 promoter in melanoma cells | SK-MEL-5 TRPM1 promoter luciferase, 24 h | inhibition, % at 12.5 µM | 330,000 compounds, 0.83% hits | AID 488899;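 active = mean inhibition across replicates of 60% or more, whatever share of single replicates reaches that level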
Peg3 promoter: Peg3 promoter activity inhibition; 360,000 compounds, 1.7% hits; AID 588405; inhibition, % at 20 µM; HeLa PEG-Prom luciferase reporter, luminescence, overnight;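 active = inhibition of at least 50% at 20 µM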
ABHD5 PLIN5 conf: ABHD5-PLIN5 interaction inhibition, confirmed. shares compounds with ABHD5 PLIN5 PPI. biochemical ABHD5-PLIN5 interaction, luminescence. inhibition, % at 4 µM. 2,200 compounds, 67% hits; in the data active = inhibition above about 23%;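 note: 0% = DMSO vehicle wells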
HNF4 counter: counter-screen for ABHD5-PLIN5 inhibitors: HNF4 split-luciferase. shares compounds with ABHD5 PLIN5 PPI. HNF4 dimerization, luminescence, biochemical. inhibition, % at 4 µM. 2,200 compounds, 77% hits. AID 651674;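 active = mean inhibition across replicate wells exceeding the computed hit threshold, cut at about 13% in these data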;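 note: light from luciferase halves that rejoin when HNF4 fusion proteins dimerize; 0% = DMSO only wells and the 100% control is not given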
The depositor's hits bear a star; . = no result given.

SMILES	KKLEB cytotox	ABHD5 PLIN5 PPI	CF NFkB block	HIF-2a block	MITF TRPM1 inh	Peg3 promoter	ABHD5 PLIN5 conf	HNF4 counter
COc1ccccc1N1CCN(C(=O)c2ccc3noc(-c4ccccc4)c3c2)CC1	-14	-9	14	-40	.	-14	.	.
CC[C@@H](C)[C@H](NC(=O)OC(C)(C)C)c1nnc(S(=O)(=O)Cc2cc(C)ccc2C)o1	-19	61*	72*	-67	54	105*	72*	102*
Cc1cc2oc(=O)sc2cc1NS(=O)(=O)c1ccccc1	19	39*	-10	4	1	-6	-72	-27
COC(=O)CC1(c2ccccc2)C(=O)c2ccccc2C1=O	3	1	9	10	-3	7	.	.
CCCC(=O)NC(c1ccco1)c1cc([N+](=O)[O-])c2cccnc2c1O (stereo not given)	-11	35*	57*	11	-4	38	17	24*
OCCCNc1ncnc2c1ncn2[C@H]1CN(Cc2ccco2)C[C@@H](CO)O1	-1	8	1	3	.	-8	.	.
CCN(CC(=O)Nc1cc(Cl)ccc1C)C(=O)c1ccc2c(=O)n3c(nc2c1)CCC3	-25	-6	20	-1	-3	17	.	.
O=C(Cc1ccccc1)Nc1cccc(N2C(=O)C=CC2=O)c1	2	29*	52*	27	4	96*	47*	107*
NC(Cc1ccccc1)c1csc(Nc2ccc(C(=O)NCCO)cc2)n1 (stereo not given)	-2	-3	26	6	.	12	.	.
Cc1cc(Cl)cc(Cl)c1OCCN1CCCC1	0	5	-5	10	5	-5	.	.
CC(C(c1ccc2c(c1)OCO2)c1c(N)n(C)c(=O)n(C)c1=O)[N+](=O)[O-] (stereo not given)	-10	33*	6	-49	5	-28	6	12
CCO/C(C)=N/Oc1cc(OC)cc(OC)c1	-28	-8	6	4	.	-20	.	.
Cc1ccc(OCC(=O)NCCNC(=O)c2ccc(C)nc2)cc1	11	1	-4	8	.	6	.	.
N#CC1C(=O)c2ccccc2C1c1ccccc1 (stereo not given)	17	73*	-20	31	16	12	8	98*
Cc1cc(CNC(=S)Nc2ccc(Br)cc2Cl)nn1C	1	-2	11	-12	7	-2	.	.
CCN1CCC(O)(/C=C/c2ccc(C(C)C)cc2)C(C(=O)/C=C/c2ccc(C(C)C)cc2)C1 (stereo not given)	-10	67*	20	-8	67*	104*	78*	79*
CSc1ccc(CN2CCC(CO)(CCOc3ccccc3)CC2)cc1	-19	3	2	3	5	13	.	.
COc1cccc(NC(=O)CN2C(=O)NC3(CCCc4ccccc43)C2=O)c1 (stereo not given)	-13	92*	19	3	-7	-6	4	2
N#C/C(=C\c1ccccc1OCc1ccc(C(=O)O)cc1)C(=O)Nc1ccc(O)cc1	12	46*	9	2	-13	-6	58*	56*
CCn1c2ccccc2c2cc(NC(=O)CSc3nnc(C4CC4)n3Cc3ccco3)ccc21	13	31*	0	-1	7	0	11	25*
CC(=O)c1c(-c2ccccc2)[nH]c2ccccc12	-4	2	-1	3	-2	31	.	.
COc1ccc(-c2sc3ccccc3c2C#CCCO)cc1	-16	-3	24	2	2	7	.	.
O=C(CN1CCOCC1)N/N=C/c1c(O)ccc2ccccc12	1	2	15	-11	1	16	.	.
CC(C)(C)NC(=O)C(c1ccc(C(F)(F)F)cc1)n1c(=O)c(-c2ccco2)nc2ccccc21 (stereo not given)	.	60*	.	8	.	.	87*	38*
COc1ccc(CNC(=O)C(c2ccco2)N(Cc2cccs2)C(=O)Cc2cccs2)cc1 (stereo not given)	0	2	8	6	-1	39	.	.
SMILES	KKLEB cytotox	ABHD5 PLIN5 PPI	CF NFkB block	HIF-2a block	MITF TRPM1 inh	Peg3 promoter	ABHD5 PLIN5 conf	HNF4 counter
O=C(CN1C(=O)c2ccccc2C1=O)c1ccccc1	-4	8	13	-24	-20	-18	.	.
O=C(O)CCC(=O)Nc1ccc(SSc2ccc(NC(=O)CCC(=O)O)cc2)cc1	-21	44*	9	2	1	3	47*	115*
O=C(N/N=C/C=C/c1ccco1)/C(=C/c1ccccc1)NC(=O)c1ccccc1	2	33*	-13	1	3	2	52*	49*
COc1ccc(C(=O)/C=C2\C(=O)Nc3ccc(Br)cc32)cc1	-14	85*	11	-43	1	76*	97*	91*
CCOC(=O)CSc1nnc(NCC(=O)OC(C)C)c(=O)[nH]1	-4	27*	8	14	2	7	48*	98*
COc1ccc(CN=C2Nc3ccccc3CS2)cc1	0	37*	0	-198	-57	-207	3	3
COc1ccc(NC(=O)c2cc(-c3ccc(C)o3)nc3ccccc23)c(OC)c1	-7	5	-14	-125	.	-12	.	.
O=[N+]([O-])c1cc(C(F)(F)F)cc([N+](=O)[O-])c1Sc1n[nH]c(C(F)(F)F)n1	0	45*	-14	11	-6	-16	75*	56*
O=C(NC1CCCCCC1)c1c2c(nc3ccccc13)CCN(Cc1ccccc1)C2	-14	5	10	4	7	10	.	.
CCCCCCCCCCCCCCCC[n+]1ccc(/C=N/O)cc1	-16	31*	28	70*	78*	104*	11	7
CC1(C)Cc2c(c(-c3ccco3)nc3sc4c(NCCCO)ncnc4c23)CO1	-22	33*	17	13	1	30	20	23*
CCCc1c(C(=O)N/N=C/c2ccc(OCc3ccc(F)cc3)cc2)nnn1-c1nonc1N	-3	6	3	-9	.	-4	.	.
CC1Cc2cc(S(=O)(=O)N3CCC(C(=O)N4CCN(c5ccccc5F)CC4)CC3)ccc2N1C(=O)C1CC1 (stereo not given)	-6	8	5	14	16	32	.	.
O=C(NC1(O)C(=O)c2ccccc2C1=O)c1ccccc1	3	-30	-2	3	7	1	.	.
COc1cc(SC#N)ccc1N=Cc1c(C)[nH]n(-c2ccc(C)cc2C)c1=O	12	27*	-44	3	7	15	38*	26*
CCc1ccc(/C=C/C(=O)c2ccc(S(=O)(=O)N(C)C)cc2)cc1	-12	41*	15	13	4	54*	92*	83*
